Screening data as filed in PubChem.
ssDAF-12 act – activates DAF-12 receptor from parasite S. stercoralis; AID 652126; activation, % at 6.8 µM; 1% of 370,000 active; HEK293 ssDAF-12/GRIP1 lit1-tk-luc reporter, luminescence; % of 3 µM dafachronic acid response;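 active = activation above the mean over all tested compounds plus 3 SD, cut at about 0.9% in these data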;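 note: 0% = DMSO-only wells and 100% = 3 µM delta7-dafachronic acid wells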
hgDAF12 agonist – agonists of H. glycines DAF-12 nuclear receptor | HEK293 GAL4-hgDAF12 UAS-luciferase reporter, agonist luminescence; normalized to butyrate control | activation, % at 6.8 µM | 1.8% of 370,000 active;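 active = activation above a cutoff set at the mean of all screened compounds plus 3 SD, cut at about 10% in these data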;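 note: 0% = DMSO wells and 100% = sodium butyrate wells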
DAX1 inh – DAX1 (NR0B1) inhibition, primary screen | HEK293T StAR-luciferase reporter, SF-1/DAX-1 repression relief | inhibition, % at 6.8 µM | 1.1% of 370,000 active;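 active = inhibition above the mean over all tested compounds plus 3 SD, cut at about 3.6% in these data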;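 note: 0% = DAX-1 cells with DMSO and 100% = cells lacking DAX-1 with DMSO; higher inhibition means more luminescence from relief of DAX-1 repression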
SMARCA2 activ – SMARCA2 function activation, primary screen | 1% of 370,000 active | MG213 cells, MMTV-luciferase reporter, dexamethasone, overnight | activation, % at 9.1 µM; in the data active = activation above about 7.8%;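 note: 0% = vehicle wells and 100% = reference activator wells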
hcDAF-12 act – activators of H. contortus DAF-12 nuclear receptor | HEK293 hcDAF-12 lit1-tk-luc reporter, luminescence; 0% DMSO, 100% Δ7-dafachronic acid | activation, % at 6.8 µM | 1.4% of 370,000 active | AID 652067;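 active = activation above the mean of all tested compounds plus 3 SD, cut at about 5.5% in these data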;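 note: 100% = response to 3 µM Δ7-dafachronic acid high control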
DAX1 conf – NR0B1 (human) inhibition, confirmation | shares compounds with DAX1 inh | HEK293T StAR-promoter luciferase reporter, SF-1/DAX-1 repression | inhibition, % at 6.8 µM | 87% of 2,400 active | AID 652134;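 active = inhibition above the average of every tested compound plus 3 SD, cut at about 3.8% in these data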;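 note: 0% = DAX-1 cells with DMSO and 100% = no DAX-1 control cells with DMSO; active compounds raise luminescence by relieving repression of the StAR reporter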
Target sequence (P51843 whole entry, looked up): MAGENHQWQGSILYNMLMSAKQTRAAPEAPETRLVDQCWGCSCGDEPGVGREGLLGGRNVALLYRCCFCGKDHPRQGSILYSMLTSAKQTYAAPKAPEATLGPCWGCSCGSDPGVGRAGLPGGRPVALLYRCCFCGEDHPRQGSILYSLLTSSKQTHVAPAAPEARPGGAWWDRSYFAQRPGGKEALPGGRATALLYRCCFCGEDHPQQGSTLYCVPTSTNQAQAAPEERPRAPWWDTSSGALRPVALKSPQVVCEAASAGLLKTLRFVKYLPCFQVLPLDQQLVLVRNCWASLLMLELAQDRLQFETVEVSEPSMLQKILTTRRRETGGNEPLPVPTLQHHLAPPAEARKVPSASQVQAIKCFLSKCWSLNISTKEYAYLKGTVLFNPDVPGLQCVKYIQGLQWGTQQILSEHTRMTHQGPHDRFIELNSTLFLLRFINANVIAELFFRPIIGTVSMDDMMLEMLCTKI
SF1 AF2mut Luc – nonselective inhibitor or artifact in SF-1 mutant DAX1 counter-screen | shares compounds with DAX1 inh | HEK293 StAR-luciferase, SF-1 AF2 mutant, luminescence | inhibition, % at 6.8 µM | 78% of 2,400 active | AID 652136;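 active = inhibition above the mean of all tested compounds plus 3 SD, cut at about 3% in these data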;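 note: 0% = DAX-1 transfected cells with DMSO and 100% = cells without DAX-1 with DMSO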
SMARCA2 act conf – confirmation of SMARCA2 (BRM) function activators; shares compounds with SMARCA2 activ; MG213 cells, MMTV-luciferase with dexamethasone, luminescence, overnight; MG213 cells expressing E1A, Rb sequestered; DMSO wells 0%, reference activator 100%; activation, % at 9.1 µM; 30% of 3,500 active;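 active = activation above its plate's cutoff, the mean activation of tested wells plus 3 SD, cut at about 7.9% in these data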
VP16 Luc act – counter-screen for SMARCA2 activators: GAL4-VP16 luciferase reporter activation; shares compounds with SMARCA2 activ; HEK293 GAL4-VP16 pG5luc reporter, luciferase luminescence; scaled: DMSO wells 0%, SAHA wells 100%; activation, % at 9.1 µM; 41% of 3,500 active; AID 686939;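 active = activation above the solvent-only control well mean plus 3 SD, averaged across control plates, cut at about 5.2% in these data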
LXRb hcDAF ctr – counter-screen for hcDAF-12 agonists: agonists of human LXR-beta. shares compounds with hcDAF-12 act. activation, % at 6.8 µM. 3,400 tested, under 10 active. HEK293 Gal4-LXR tk-luc reporter, luminescence, 24 h; normalized: DMSO 0%, positive control 100%;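 active = mean percent activation of the reporter above a cutoff set as the average over tested compounds plus their standard deviation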
hcDAF12 ag – confirmation of H. contortus DAF-12 agonists | activation, % at 6.8 µM | HEK293 hcDAF-12 lit1-tk-luc reporter, luminescence; % of Δ7-dafachronic acid response | shares compounds with hcDAF-12 act | 61% of 3,400 active;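 active = mean activation across triplicate tests above the threshold derived from the earlier primary screen, cut at about 5.5% in these data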;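 note: 0% = DMSO only wells and 100% = 3 µM Δ7-dafachronic acid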
hgDAF12 ag – hgDAF-12 agonism, confirmation assay | shares compounds with hgDAF12 agonist | HEK293 GAL4-hgDAF12 luciferase reporter, agonist mode; percent of butyrate response | activation, % at 6.8 µM | 80% of 3,300 active;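 active = mean activation over triplicate wells above the hit cutoff derived from the earlier primary screen, cut at about 11% in these data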;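 note: 0% = DMSO low control and 100% = 2 mM sodium butyrate high control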
LXRb DAF12 ctr – counter-screen for DAF-12 agonists: agonists of human LXR-beta; shares compounds with hgDAF12 agonist; HEK293 Gal4-LXR luciferase reporter, 24 h; activation, % at 6.8 µM; 3,300 tested, under 10 active; AID 743051;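 active = mean activation of the triplicate above a set limit carried over from the primary screen, none filed active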
Numbers without * were called inactive; / = no result shown. In the library only some 4.2% were active in any assay of this set; here they are far more common.

SMILES	ssDAF-12 act	hgDAF12 agonist	DAX1 inh	SMARCA2 activ	hcDAF-12 act	DAX1 conf	SF1 AF2mut Luc	hgDAF12 ag	LXRb DAF12 ctr	others
Cc1ccc2nc(-c3ccc(NC(=O)COC(=O)c4ccc(=O)[nH]c4)cc3)sc2c1	1.2*	22*	8.4*	3	11*	14*	8.5*	23*	1	LXRb hcDAF ctr=2;hcDAF12 ag=11*
OC[C@H]1O[C@@H](c2nc(-c3nc(-c4ccc(F)cc4)no3)cs2)[C@H](O)[C@@H]1O	0	13*	9.8*	0	4	13*	7.2*	16*	1
Cc1ccc(-c2onc3ccc(C4OCCO4)cc23)cc1	0	14*	5.3*	6	4	1	-6	3	0
Cc1ccc(-c2nc3cc(NC(=O)C(C)C)ccc3o2)cc1	1.3*	13*	5.1*	6	7.9*	14*	4.4*	15*	1	LXRb hcDAF ctr=1;hcDAF12 ag=5
CC1CCN(C(=O)c2ccc(-c3ccccc3Cl)o2)CC1	1	16*	17*	4	4	14*	8.6*	13*	1
O=c1c2c(nc3cc(-c4ccccc4Cl)[nH]n13)CCS2	1.5*	16*	5.6*	6	5	3.9*	3.4*	12*	1
CCOC(=O)CC[C@@]1(C(=O)OCC)C[C@@H](CC(=O)N2CCSCC2)C(=O)N2CCCC=C21	-1	0	0	-2	-1	/	/	/	/
CCOC(=O)c1ccc2c(c1)sc(=NC(=O)c1ccco1)n2CCOC	-2	0	-1	0	-3	/	/	/	/
Clc1ccc2nc(-c3ccccc3)c(Cc3ccccc3)n2c1	0	2	2	-3	0	/	/	/	/
O=C(O)COc1ccc(C(=O)Cc2ccc3c(c2)OCCCO3)c(O)c1	-1	-1	0	-3	-3	/	/	/	/
O=C(Nc1nccs1)c1ccc2sc([C@H]3C[C@H](O)[C@@H](CO)O3)nc2c1	0	7	1	-1	1	/	/	/	/
COc1ccc(C(C)(C)C)cc1N1C(=O)[C@@H]2CSCCS(=O)(=O)N2C1=O	0	-1	-1	-3	0	/	/	/	/
CCOC(=O)c1ccc(NC(=O)CSc2nnc(-c3cc(-c4ccccc4)n[nH]3)n2N)cc1	-2	3	-2	-3	3	/	/	/	/
O=C(OCC(=O)N1CCN(S(=O)(=O)c2ccccc2)CC1)c1ccc([N+](=O)[O-])o1	-1	2	0	1	0	/	/	/	/
O=C(N/N=C/c1cc([N+](=O)[O-])ccc1O)C1CC1	-2	-2	0	-2	-2	/	/	/	/
CN1C(=O)c2cc(NS(=O)(=O)c3cccc(F)c3)ccc2OC[C@@H]2O[C@H](CC(=O)O)CC[C@H]21	0	4	1	0	-1	/	/	/	/
COc1ccc(/C=N/NC(=S)Nc2ccccc2)cc1	-1	26*	7.7*	2	3	10*	5.8*	15*	1
O=C(CCNC(=O)c1ccc([N+](=O)[O-])cc1)NCCC1=CCCCC1	0	-1	0	-1	-1	/	/	/	/
O=C(/C=C\Nc1ccc2c(c1)OCO2)c1cccs1	1.0*	17*	9.0*	10*	8.3*	12*	0	12*	1	SMARCA2 act conf=9.8*;VP16 Luc act=5;LXRb hcDAF ctr=2;hcDAF12 ag=11*
Cc1ccc(C(=O)Nc2ccc3nccnc3c2)cc1	1	13*	5.3*	0	9.0*	17*	8.3*	16*	1	LXRb hcDAF ctr=2;hcDAF12 ag=7.7*
O=C(Nc1ccc2oc(-c3ccccc3F)nc2c1)c1ncn[nH]1	1	19*	5.0*	1	6.4*	9.3*	5.3*	19*	1
COc1cccc(NC(=O)Nc2nnc(N3C(C)CCCC3C)s2)c1 (stereo unspecified)	-2	2	1	4	0	/	/	/	/
COc1ccc(CCNC(=O)CN2C(=O)CSc3ccc(S(=O)(=O)N4CCOCC4)cc32)cc1OC	-1	0	0	1	1	/	/	/	/
OC(c1ccccc1)c1nc(-c2cc3ccccc3o2)cs1 (stereo unspecified)	0	17*	6.9*	4	5	11*	6.4*	15*	1
COC(=O)C1=C(C)N(Cc2ccc(Br)cc2)C(=S)NC1c1ccccc1 (stereo unspecified)	-1	-3	-2	-7	1	/	/	/	/
SMILES	ssDAF-12 act	hgDAF12 agonist	DAX1 inh	SMARCA2 activ	hcDAF-12 act	DAX1 conf	SF1 AF2mut Luc	hgDAF12 ag	LXRb DAF12 ctr	others
CC1CCc2sc(C(=O)NCC3CCCO3)cc2C1 (stereo unspecified)	0	15*	7.2*	4	3	9.9*	6.5*	13*	1
COc1ccc(C(=O)Nc2nc3ccc(S(C)(=O)=O)cc3s2)cc1OC	-2	-2	-1	-5	-2	/	/	/	/
N#C/C(=C\c1ccc([N+](=O)[O-])cc1)C(=O)Nc1ccccc1O	0	6	0	2	4	/	/	/	/
CC(=O)Nc1ccc(CNc2nc(NC(C)C)nc3cc(-c4ccccc4)sc23)cc1	-1	2	2	-10	-1	/	/	/	/
O=C(c1cc(-c2cccc(O)c2)on1)N1CCOCC1	1	16*	8.0*	4	4	13*	7.1*	12*	1
Cc1cc2nc(N3C(=O)CNC3=S)sc2cc1C	1.0*	17*	6.7*	5	2	14*	7.0*	13*	1
Cc1ccc2nc(-c3ccco3)c(Cc3ccsc3)n2c1	-1	3	0	4	1	/	/	/	/
